Experimental data reported in PMC9574860, “Chemical Toolkit for PARK7: Potent, Selective, and High-Throughput” (Journal of Medicinal Chemistry, 2022).
Screen size: about 7,900 compounds; about 400 (5.1%) showed an effect of 50% or more. The sample as a whole holds a higher share of strong results than the screen did.

target: Parkinson's disease protein 7 (PARK7/DJ1) (human, UniProt Q99497); assay: primary screen, percent inhibition; read as competition with a fluorescent probe by fluorescence polarization; higher = more effect of the substance; settings: 100 µM
Sequence (Q99497 whole entry, looked up, the tested form may be a part): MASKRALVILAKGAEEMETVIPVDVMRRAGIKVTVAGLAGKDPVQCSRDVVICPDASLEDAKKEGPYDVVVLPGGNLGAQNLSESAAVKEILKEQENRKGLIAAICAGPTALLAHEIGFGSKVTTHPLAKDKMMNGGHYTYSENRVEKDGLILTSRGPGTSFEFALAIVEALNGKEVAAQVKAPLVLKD
Method: The screen was conducted using the conditions as described above in 1536-well plates (Corning 3724) with a reaction volume of 8 μL per well. The compound library containing 7887 covalent fragments was purchased at Enamine Ltd. and received as 100 mM DMSO stocks in 384 well LDV Echo plates (Labcyte LP-0200). Stock solutions of 0.26 μM PARK7 and 80 nM JYQ-107 were prepared. Using a Labcyte Echo550 acoustic dispenser, 8 nL of the DMSO stock solution of the library compounds was transferred from the source plates into the empty 1536-well screening plates to obtain a 100 μM final compound concentration. Next, PARK7 (6 μL, final concentration 0.2 μM) was dispensed using a Biotek MultiflowFX liquid dispenser and incubated for 2 h, followed by dispensing the probe JYQ-107 (2 μL, final concentration 20 nM). After 2 h incubation, the FP signal was recorded on a BMG Labtech PHERAstar plate reader (λex/em 480/520 nm). The relative loss of FP signal compared with reference controls was used to calculate the remaining enzyme activity.

SMILES | Inhibition %
COc1ccc(CNC(=O)CCl)cc1OC | 6.67%
CC(C)c1ccccc1OCC1CO1 (centres unmarked) | -4.39%
O=C(CC1SC(=O)NC1=O)Nc1ccccc1 (centres unmarked) | 82.7%
C=CC(=O)N1CCCN(C(=O)c2cccc(F)c2)CC1 | 2.43%
C=CC(=O)N1CCOCC2(CC2)C1 | 33.9%
COc1ccc(NC(=O)CCl)c([N+](=O)[O-])c1 | 10.4%
Cc1oncc1Cn1c(-c2ccncc2)noc1=O | 59.3%
C=CC(=O)N1CCN2CCOCC2C1 (centres unmarked) | 8.35%
O=C(CCl)C1CCCCO1 (centres unmarked) | 94.5%
Cc1cc(C)n(S(=O)(=O)c2ccc(C)c(C)c2)n1 | 3.92%
C=CC(=O)NC1(c2ccc(C(F)(F)F)cc2)CC1 | 6.09%
N#Cc1ncccc1Cl | 0.27%
N#Cc1ncn(CC(=O)N2CCc3sccc3C2)n1 | 10.8%
O=C(Cn1nc(-c2ccccc2)oc1=O)N1CCSCC1 | 5.67%
CC(=O)c1ccc(F)c(B2OC(C)(C)C(C)(C)O2)c1 | 5.97%
O=C(CCl)N1N=C(c2ccco2)CC1c1cccs1 (centres unmarked) | 12.6%
O=C(CCl)Nc1cc(Cl)cc(Cl)c1 | 9.47%
Cl.N[C@@H]1CC[C@H](CS(=O)(=O)F)C1 (racemic) | 22.9%

SMILES | Inhibition %
C=CC(=O)N(C)CC(=O)Nc1cc(C)on1 | 7.52%
C=CC(=O)N1CC(C(C)C)c2ccccc21 (centres unmarked) | 5.57%
CCOC1CC(c2nc(-c3cccc(B(O)O)c3)no2)C1 (centres unmarked) | -4.81%
O=S(=O)(F)c1ccc(C(F)(F)F)cn1 | 6.36%
N#Cc1ncn(CC2CCCO2)n1 (centres unmarked) | 1.91%
O=C(CS)Nc1ccc(F)cc1 | 5.25%
O=c1[nH]nc(-c2cccs2)o1 | 12.1%
Cl.O=S(=O)(F)C1CCCNC1 (centres unmarked) | 8.33%
COC(=O)c1ccc(Cl)c(S(=O)(=O)F)c1 | 9.08%
Cc1cc(C(=O)CCl)c(C)n1-c1ccc(F)cn1 | 5.68%
CS(=O)(=O)OC1CCOC(c2ccncc2)C1 (centres unmarked) | 7.05%
NC(=O)c1csc(C(=O)CCl)c1 | 101%
O=C(CCl)N1CC=C(c2c[nH]c3ccccc23)CC1 | 51.5%
COc1cc(S(=O)(=O)F)c(Cl)cc1C(=O)O | 97.8%
COc1ccc(B2OC(C)(C)C(C)(C)O2)c(C#N)c1 | 7.16%
N#Cc1ncn(CCC(=O)NCc2ccc(F)cc2)n1 | 7.22%
Cc1cccc(-n2cc(C(=O)CCl)nn2)c1 | 95.4%
